Bioassay records (PubChem BioAssay)
ADAM10 inh: inhibits human ADAM10. 370,000 compounds, 0.62% hits. inhibition, % at 7 µM. recombinant ADAM10, EDANS/DABCYL FRET peptide cleavage, 3 h;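 active means inhibition above a per-campaign cutoff equal to the mean of compounds falling between control-based bounds plus 3 SD, cut at about 20% in these data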;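 further: 0% = DMSO wells while the 100% control is not disclosed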
FAS-TE inh: blocks the thioesterase domain of human fatty acid synthase; P49327; recombinant FAS-TE, OMFH fluorogenic substrate, fluorescence endpoint; inhibition, % at 15 µM; 360,000 compounds, 0.67% hits; AID 602261;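 active means compounds whose normalised, plate-corrected inhibition of enzyme fluorescence in the single-dose primary screen is 50% or more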;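 further: 0% = DMSO with enzyme and 100% = substrate without enzyme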
NR3A LBD binder: modulates the human NR3A ligand-binding domain. NR3A LBD differential scanning fluorimetry, Tm shift; 0% = protein alone, 100% = glycine-bound protein. 340,000 compounds, 2.5% hits. Tm shift relative to glycine control, % at 25 µM. AID 1259313;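 active means melting temperature shift of at least 10% of the positive control shift, at one fixed dose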
KLK7 zymogen act: activators of human kallikrein-7 zymogen; activation, % at 7 µM; AID 652039; purified proKLK7, EDANS-DABCYL substrate fluorescence; 100% is mature enzyme control, 0% vehicle; 370,000 compounds, 0.9% hits; P49862;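 active means activation above the mean of all tested compounds plus 3 SD, computed per campaign excluding outliers beyond control limits, cut at about 13% in these data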
ADAM17 inh: inhibitors of human ADAM17 | P78536 | recombinant ADAM17, EDANS/DABCYL FRET peptide cleavage | inhibition, % at 6.95 µM | 370,000 compounds, 0.83% hits | AID 720648;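 active means inhibition above the mean of compounds lying between control limits plus 3 SD, set per campaign, cut at about 8.5% in these data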;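 further: 0% = DMSO-only wells as the low control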
* = called active by the depositor; i = inactive; / = no result shown. A selection: hits, their analogues and other compounds. The true share with any hit is near 4.6%.

SMILES	ADAM10 inh	FAS-TE inh	NR3A LBD binder	KLK7 zymogen act	ADAM17 inh
O=S(=O)(Nc1ccc(Br)cc1)c1cccc2cccnc12	3	4	-1	0	3
O=C(O)COc1ccccc1/C=N/Nc1ccc(S(=O)(=O)Nc2ccc(Cl)cc2)cc1[N+](=O)[O-]	4	28	10*	0	4
COc1ccc(CC(=O)Nc2cccc(C(=O)Nc3ccccc3C(=O)O)c2)cc1OC	-2	-2	-6	0	0
O=C(Nc1cccc(NC(=O)c2nccc3ccccc23)c1)c1ccco1	9	6	19*	1	4
Cc1ccc([N+](=O)[O-])cc1NC(=O)Cc1ccc(F)cc1	2	44	-1	0	-3
CCN1C(=O)/C(=C\c2ccncc2)SC1=Nc1ccc(C)c(C)c1	1	-10	13*	0	-1
COc1ccc(CCNC(=O)c2cc3ccccn3n2)cc1	0	/	/	-1	0
S=C(NCC1CCCCC1)OC1CCC12CCC(c1ccccc1)CC2 (centres undefined)	-2	/	/	0	-1
NC1=NC(=O)CC(C(=O)NCCc2ccccc2)S1 (centres undefined)	-2	-6	10*	0	-2
c1ccc(Nc2nnc(-c3cccc4ccccc34)o2)cc1	-12	-2	15*	0	-4
CCOC(=O)c1c(NC(=O)CSc2nnnn2-c2ccccc2)sc2c1CCC(C)C2 (centres undefined)	1	15	17*	0	-8
COC(=O)c1ccccc1N=Nc1c(N)n[nH]c1N	1	-6	3	0	1
CCc1ccccc1NC(=O)CN1CCN(C(=O)CN2C(=O)NC3(CCCCC3C)C2=O)CC1 (centres undefined)	4	-9	21*	-1	-1
CCN(CC(=O)Nc1ccc(NC(C)=O)cc1)C(=O)/C=C/c1ccc2c(c1)OCO2	-168	-6	31*	4	-50
O=C1Nc2ccccc2/C1=C/C(=O)c1cccs1	-3	-1	0	0	2
COc1ccccc1C=NNC(=O)NN=Cc1ccccc1OC	-8	6	-1	0	-2
COC(=O)C1=C(C)N(Cc2ccc(C(F)(F)F)cc2)C(=NCc2cccc(C(F)(F)F)c2)NC1c1ccccc1C(F)(F)F (centres undefined)	-1	/	/	0	0
O=C(Nc1ccccc1C(=O)NCC1CC1)c1cccs1	-3	/	/	0	-5
COc1ccc(C(=O)CNc2ccccc2Br)cc1	-10	24	17*	-1	-3
CC1CCCN(S(=O)(=O)c2ccc(C(=O)Nc3ccccc3-c3nc4ccccc4[nH]3)cc2)C1 (centres undefined)	3	18	34*	-1	-3
CN(C)S(=O)(=O)c1cccc(NC(=S)Nc2ccc(Cl)cc2Cl)c1	-1	6	2	0	-1
COC(CNC(=O)[C@H](Cc1ccccc1)NC(C)(C)C(=O)NC1CCCCC1)OC	-6	/	/	/	-3
COc1ccc(N(CC(=O)Nc2ccccc2OC)S(=O)(=O)c2ccccc2)cc1Cl	13	34	-4	-1	8
O=C(Nc1nccs1)c1ccc(-c2ccc(Cl)cc2)o1	-20	17	20*	0	-10
COc1cccc(NC(=O)CN(C)C(=O)c2cccnc2Nc2cccc(C(F)(F)F)c2)c1	/	38	35*	/	/
SMILES	ADAM10 inh	FAS-TE inh	NR3A LBD binder	KLK7 zymogen act	ADAM17 inh
CC(=O)c1ccc(N2CCN(C(=O)CCCn3c(=S)[nH]c4cc5c(cc4c3=O)OCO5)CC2)cc1	25*	18	6	0	1
Cc1cccc(N2C(S)=C(C#N)C(=O)NC23CCCCC3)c1	-4	-5	16*	0	-2
COc1cccc(C(=O)Nc2cccc(C(=O)NCC(C)C)c2)c1	5	-12	13*	0	3
Nc1n[nH]c(C2CC2)c1N=Nc1ccc(Cl)cc1	7	10	11*	0	4
Cc1nc(NC(=O)/C=C/c2ccccc2)sc1C(=O)Nc1ccc(Cl)cc1	-17	-3	38*	-1	-2
COc1cccc(NCc2cc(=O)oc3cc(-c4ccccc4)c(O)cc23)c1	-15	-1	28*	-1	-3
Cc1cc(S(=O)(=O)N2CCOCC2)ccc1OCC(=O)Nc1cccc(F)c1	7	2	37*	-1	2
CCOc1ccc(CCNC(=O)C2CCCCC2)cc1OCC	-9	/	/	/	-6
COc1ccc(C2C(C(=O)Nc3ccc(Cl)c(Cl)c3)CCC(=O)N2c2ccc(OC)cc2)cc1 (centres undefined)	-5	/	/	0	-4
O=C(CSc1nc2ccccc2c(=O)n1-c1ccc(F)cc1)Nc1ccc(N2CCOCC2)cc1	2	-1	-4	0	-3
CCOc1cc(/C=N/NC(=O)Cn2nc([N+](=O)[O-])cc2C)cc(Br)c1OCc1ccccc1C	-5	18	13*	0	-6
CC(=O)c1cccc(Nc2nc(-c3cccnc3)cs2)c1	3	6	2	0	1
CCC1CCc2c(sc(NC(=O)CSc3nc(-c4ccco4)cc(C(F)(F)F)n3)c2C#N)C1 (centres undefined)	-1	24	12*	0	-1
CCOC(=O)/C(C#N)=C\c1ccc(OC)c(OC)c1	1	-6	0	0	1
Cc1cc(Nc2ccc(F)c(F)c2)nc(-c2ccccc2O)n1	-1	8	23*	1	-5
Cc1ccc(NC(=O)Nc2nc(-c3ccc(C)s3)cs2)cc1	8	5	24*	0	-2
O=C(Nc1ccc2c(c1)OCO2)c1ccc2c(c1)OCO2	1	-13	-8	-1	-1
CC(C)[C@H](NC(=O)c1cccs1)C(=O)N1CCC[C@H]1C(=O)NCc1ccccc1	2	/	/	0	2
COc1ccc(-c2nc(-c3ccc(NC(=O)c4ccc(Br)o4)cc3)no2)cc1OC	1	11	26*	-1	-3
COc1ccc(-c2csc(-c3cccnc3)n2)cc1C	-39	14	1	-5	-17
CCc1nnc(NC(=O)c2nc(S(=O)(=O)Cc3cccc(C)c3)ncc2Cl)s1	-8	0	0	0	0
C[C@H](CCC(=O)O)[C@H]1CC[C@H]2[C@@H]3CC[C@@H]4C[C@H](O)CC[C@]4(C)[C@H]3C[C@H](O)[C@]12C	-2	-2	-1	0	-1
CN(Cc1ccccc1F)C(=O)Cn1c(-c2cncs2)nc2ccccc21	-4	/	/	0	-1
Cc1[nH]c2ccccc2c1/C=N/NC(=S)NCc1ccccc1	14	12	23*	-4	5
COc1ccc2nc(-c3ccccc3)[nH]c2c1	i	-2	-6	3	-133
COc1cccc(OC)c1C(=O)Nc1nc(COc2ccccc2)cs1	4	14	23*	1	-1
COc1ccc(OC)c(CNC(=O)CCN2C(=O)COc3ccccc32)c1	4	-7	0	0	-2
